Results taken from PubChem BioAssay.
Active and inactive are the calls of the source.

Assay: optical density change of DRC41 E. coli – strain DRC41, OD650, 24 h, E. coli filamentation project, primary screen (AID 1093);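 also: MC1000 strain lacking acrAB efflux and sulA so SOS filamentation is blocked; test concentration not given here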
Conditions: E. coli DRC41 growth, higher = more signal, called active from +8 up or from −8 down

Row | Compound | z-score
1 | [N-]=[N+]=NCc1ccccc1C[C@@]1(C(=O)NCCN2CCOCC2)N=C(c2ccc(OCCCO)cc2)O[C@@H]1c1ccccc1CN=[N+]=[N-] | 1.24 (inactive)
2 | C[C@]12C(=O)N(CCCO)[C@@H]3C(=O)N(c4ccc(Cl)cc4)CC=CC31O[C@@H]1/C=C\CCCOC(=O)C12 (some centres not stated) | -0.298 (inactive)
3 | CCCCC(O)C1C=CC2C(=O)N(Cc3ccccc3)C(=O)C2N1n1cnnc1 (configuration not stated) | -0.981 (inactive)
4 | Cc1ccccc1C(O)C1C=CC2C(=O)N(C)C(=O)C2N1Nc1ccc([N+](=O)[O-])cc1[N+](=O)[O-] (configuration not stated) | -1.24 (inactive)
5 | COCCOC(=O)N1C(=O)[C@@]2(c3cc(C#Cc4ccc(OC)cc4)ccc31)[C@H](C(=O)N1CCc3cc(OC)c(OC)cc3C1)[C@H]1C(=O)O[C@H](c3ccccc3)[C@H](c3ccccc3)N1[C@@H]2c1ccc(OCCO)cc1 | 0.816 (inactive)
6 | O=c1c2ccc(Br)cc2nc(-c2ccccc2)n1Cc1cccc(O)c1 | 1.38 (inactive)
7 | Cc1ccc(S[C@]2(C(=O)NCCN3CCOCC3)CC(=O)N(C3Cc4ccccc4C3)[C@@H]2c2ccc(CO)cc2)cc1 | 0.7 (inactive)
8 | C=CC[C@@]1(C(=O)NCCN2CCOCC2)N=C(c2ccc(OCCCO)cc2)O[C@@H]1c1ccccc1 | 0.0348 (inactive)
9 | C[C@H]1NC(=O)C([C@@H](C)OCc2ccccc2)NC(=O)[C@@]23C(=O)N[C@@H](Cc4ccccc4)C2[C@H](C)[C@@]2(C)O[C@H]2C3/C=C/CC/C=C/CNC1=O (some centres not stated) | 2.13 (inactive)
10 | C/C=C/[C@@H](CCn1cc([C@H](O)c2ccccc2)nn1)[Si](C)(C)c1ccc(OC)cc1 | 1.43 (inactive)
11 | CCCC=C(CCC)[C@@H](NC(=O)Cc1ccccc1)c1ccc(C(=O)OC)cc1 | -0.556 (inactive)
12 | C=C(COC)/C(=C/C[C@@H](OC(=O)c1ccncc1)c1cccc(OCCO)c1)c1cc(C(=O)OC)ccc1OC | 0.625 (inactive)
13 | COc1cc(NN2C(C(O)c3ccc(I)cc3)C=CC3C(=O)N(C)C(=O)C32)cc(OC)c1OC (configuration not stated) | 0.202 (inactive)
14 | COCCCNC(=O)[C@@]1(Cc2ccccc2CN=[N+]=[N-])N=C(c2ccc(OCCCO)cc2)O[C@H]1c1ccccc1N=[N+]=[N-] | 2.53 (inactive)
15 | O=C(CS)NCCCCCNC(=O)[C@@H]1C[C@@H]2C(=O)N3CCC[C@H]3C(=O)N2[C@@H]1c1ccc(O)cc1 | 0.0681 (inactive)
16 | Cc1cc(C)c(C(O)C2C=CC3C(=O)N(c4ccccc4)C(=O)C3N2Nc2ccc([N+](=O)[O-])cc2)c(C)c1 (configuration not stated) | 0.356 (inactive)
17 | C=C[C@H](C)[C@H](OC(=O)Nc1ccc(SC)cc1)c1ccc(O)c2ccccc12 | 0.949 (inactive)
18 | COC(=O)C(CC#Cc1ccc2c(c1)[C@]1(C(=O)N2)[C@H](C(=O)N2CCc3cc(OC)c(OC)cc3C2)[C@H]2C(=O)O[C@H](c3ccccc3)[C@H](c3ccccc3)N2[C@@H]1c1ccc(OCCO)cc1)C(=O)OC | 0.37 (inactive)
19 | COC(=O)[C@@]1(Cc2ccc(OC)cc2)[C@H]2c3cc(C(=O)N4CCCC4)n(CCc4ccc(O)c(OC)c4)c3C[C@H]2CN1C(=O)c1ccccc1 | -1.13 (inactive)
20 | O=C1N(CCS(=O)(=O)c2ccccc2)Cc2ccccc2C[C@@]12COC(c1ccc(OCCCO)cc1)=N2 | 0.937 (inactive)
21 | CC(C)C[C@H]1NC(=O)[C@H](C)NC(=O)[C@@]23C(=O)N[C@@H](Cc4ccccc4)C2[C@H](C)[C@@]2(C)O[C@H]2C3/C=C/C/C=C\CNC1=O (some centres not stated) | -0.847 (inactive)
22 | COc1ccc([Si](C)(C)[C@H]2[C@H](CC(=O)N3CCC[C@H]3CO)O[C@@]3(C(=O)N(Cc4ccc(N5C(=O)c6cccc7cccc5c67)cc4)c4ccccc43)[C@@H]2C)cc1 | 0.965 (inactive)
23 | COc1cccc(C)c1NC(=O)O[C@H]1[C@H](OC(=O)Nc2ccccc2)[C@H](OC(=O)Nc2ccccc2)[C@@H](OC)O[C@@H]1CO | -0.721 (inactive)
24 | C=CCC(OC(C)=O)[C@@H]1[C@@H](N(Cc2ccc(-c3ccccc3)cc2)C(=O)c2cccc3ccccc23)c2cc(OCCCO)ccc2N1C(=O)c1ccc2ccccc2n1 (some centres not stated) | 0.488 (inactive)
25 | O=C1O[C@H](c2ccccc2)[C@H](c2ccccc2)N2[C@H]1[C@@H](C(=O)N1CCN(c3ncccn3)CC1)[C@]1(C(=O)Nc3ccc(C#CCCO)cc31)[C@H]2c1ccc(OCCO)cc1 | 0.132 (inactive)
26 | COC(=O)[C@@]1(Cc2ccccc2N=[N+]=[N-])N=C(c2ccc(OCCCO)cc2)O[C@H]1c1ccccc1 | 0.0111 (inactive)

Assay: probe aLefty2 binding to arrayed compounds – biochemical, biotinylated probe, 635/667 nm fluorescence, primary screen (AID 1094);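 also: score merges spot fluorescence near 667 nm with spot signal-to-noise ratio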
Conditions: small-molecule microarray, higher = more signal

Row | Compound | composite z-score
27 | COCC(=C=CC[C@@H](O)c1ccccc1OCCO)C[C@@H](O)c1ccccn1 | -0.0825
28 | COc1ccc([Si](C)(C)[C@H]2[C@H](CCO)O[C@@]3(C(=O)N(Cc4cccc(N5CCOC5=O)c4)c4ccccc43)[C@@H]2C)cc1 | 0.514
29 | COC(=O)C(CC#Cc1ccc2c(c1)[C@]1(C(=O)N2)[C@H](C(=O)N2CCc3cc(OC)c(OC)cc3C2)[C@H]2C(=O)O[C@H](c3ccccc3)[C@H](c3ccccc3)N2[C@@H]1c1ccc(O)cc1)C(=O)OC | 0.157
30 | COc1ccc([Si](C)(C)[C@H]2[C@H](CCn3cc(CCO)nn3)O[C@@]3(C(=O)N(Cc4cccc(N5C(=O)c6cccc7cccc5c67)c4)c4ccccc43)[C@@H]2C)cc1 | -0.288
31 | C[C@H]1ON(c2ccccc2)[C@@H](c2ccccc2)[C@@H]1C(=O)N1C(=O)OC[C@@H]1c1ccccc1 | -0.159
32 | COc1ccc(C#Cc2ccc3c(c2)[C@]2(C(=O)N3)[C@H](C(=O)O)[C@H]3C(=O)O[C@H](c4ccccc4)[C@H](c4ccccc4)N3[C@@H]2c2ccc(OCCO)cc2)cc1 | 0.054
33 | C=CCC(OC(C)=O)[C@@H]1[C@@H](N(Cc2ccc(-c3ccccc3)cc2)C(=O)Cc2ccc(OC)cc2)c2cc(OCCCO)ccc2N1C(=O)c1ccc(-c2ccccc2)cc1 (some centres not stated) | 0.152
34 | Cc1ccc(S[C@]2(C(=O)NCC(C)C)CC(=O)N(C3CCCCC3)[C@@H]2c2ccc(CO)cc2I)cc1 | 0.11
35 | COC(=O)C(CC#Cc1ccc2c(c1)[C@]1(C(=O)N2)[C@H](c2ccc(OCCO)cc2)N2[C@H](c3ccccc3)[C@H](c3ccccc3)OC(=O)[C@H]2[C@@H]1C(=O)O)C(=O)OC | 0.607
36 | [N-]=[N+]=NCc1ccccc1C[C@@]1(C(=O)NCCN2CCOCC2)N=C(c2ccc(OCCCO)cc2)O[C@@H]1c1ccccc1CN=[N+]=[N-] | 0.146
37 | C[C@]12C(=O)N(CCCO)[C@@H]3C(=O)N(c4ccc(Cl)cc4)CC=CC31O[C@@H]1/C=C\CCCOC(=O)C12 (some centres not stated) | -0.262
38 | CCCCC(O)C1C=CC2C(=O)N(Cc3ccccc3)C(=O)C2N1n1cnnc1 (configuration not stated) | -0.103
39 | Cc1ccccc1C(O)C1C=CC2C(=O)N(C)C(=O)C2N1Nc1ccc([N+](=O)[O-])cc1[N+](=O)[O-] (configuration not stated) | 0.25
40 | COCCOC(=O)N1C(=O)[C@@]2(c3cc(C#Cc4ccc(OC)cc4)ccc31)[C@H](C(=O)N1CCc3cc(OC)c(OC)cc3C1)[C@H]1C(=O)O[C@H](c3ccccc3)[C@H](c3ccccc3)N1[C@@H]2c1ccc(OCCO)cc1 | -0.104
41 | O=c1c2ccc(Br)cc2nc(-c2ccccc2)n1Cc1cccc(O)c1 | -0.0614
42 | Cc1ccc(S[C@]2(C(=O)NCCN3CCOCC3)CC(=O)N(C3Cc4ccccc4C3)[C@@H]2c2ccc(CO)cc2)cc1 | -0.0928

Row | Compound | composite z-score
43 | C=CC[C@@]1(C(=O)NCCN2CCOCC2)N=C(c2ccc(OCCCO)cc2)O[C@@H]1c1ccccc1 | 0.0634
44 | C[C@H]1NC(=O)C([C@@H](C)OCc2ccccc2)NC(=O)[C@@]23C(=O)N[C@@H](Cc4ccccc4)C2[C@H](C)[C@@]2(C)O[C@H]2C3/C=C/CC/C=C/CNC1=O (some centres not stated) | -0.016
45 | C/C=C/[C@@H](CCn1cc([C@H](O)c2ccccc2)nn1)[Si](C)(C)c1ccc(OC)cc1 | -0.171
46 | CCCC=C(CCC)[C@@H](NC(=O)Cc1ccccc1)c1ccc(C(=O)OC)cc1 | 1.1
47 | C=C(COC)/C(=C/C[C@@H](OC(=O)c1ccncc1)c1cccc(OCCO)c1)c1cc(C(=O)OC)ccc1OC | -0.205
48 | COc1cc(NN2C(C(O)c3ccc(I)cc3)C=CC3C(=O)N(C)C(=O)C32)cc(OC)c1OC (configuration not stated) | 0.0283
49 | COCCCNC(=O)[C@@]1(Cc2ccccc2CN=[N+]=[N-])N=C(c2ccc(OCCCO)cc2)O[C@H]1c1ccccc1N=[N+]=[N-] | 0.214
50 | O=C(CS)NCCCCCNC(=O)[C@@H]1C[C@@H]2C(=O)N3CCC[C@H]3C(=O)N2[C@@H]1c1ccc(O)cc1 | -0.0279
51 | Cc1cc(C)c(C(O)C2C=CC3C(=O)N(c4ccccc4)C(=O)C3N2Nc2ccc([N+](=O)[O-])cc2)c(C)c1 (configuration not stated) | 0.216
52 | C=C[C@H](C)[C@H](OC(=O)Nc1ccc(SC)cc1)c1ccc(O)c2ccccc12 | -0.125
53 | COC(=O)C(CC#Cc1ccc2c(c1)[C@]1(C(=O)N2)[C@H](C(=O)N2CCc3cc(OC)c(OC)cc3C2)[C@H]2C(=O)O[C@H](c3ccccc3)[C@H](c3ccccc3)N2[C@@H]1c1ccc(OCCO)cc1)C(=O)OC | 0.128
54 | COC(=O)[C@@]1(Cc2ccc(OC)cc2)[C@H]2c3cc(C(=O)N4CCCC4)n(CCc4ccc(O)c(OC)c4)c3C[C@H]2CN1C(=O)c1ccccc1 | 0.128
55 | O=C1N(CCS(=O)(=O)c2ccccc2)Cc2ccccc2C[C@@]12COC(c1ccc(OCCCO)cc1)=N2 | 0.686
56 | CC(C)C[C@H]1NC(=O)[C@H](C)NC(=O)[C@@]23C(=O)N[C@@H](Cc4ccccc4)C2[C@H](C)[C@@]2(C)O[C@H]2C3/C=C/C/C=C\CNC1=O (some centres not stated) | -0.27
57 | COc1ccc([Si](C)(C)[C@H]2[C@H](CC(=O)N3CCC[C@H]3CO)O[C@@]3(C(=O)N(Cc4ccc(N5C(=O)c6cccc7cccc5c67)cc4)c4ccccc43)[C@@H]2C)cc1 | -0.057
